ALDH1A1 inh: ALDH1A1 (human) enzyme inhibition; Potency, µM (top dose mostly 75.3 µM), inactives show at the highest dose activity, negative = inhibition, usual class: inhibitors; P00352; AID 1030; Purified ALDH1A1, NADH fluorescence, propionaldehyde substrate; hit rate 7.3% among 220,000; active = well fitted inhibition curve with a large enough effect, not every such curve was filed as active; inconclusive = small, poorly fitted or top-dose-only effect, or another doubt; inactive = no such curve, though single readings can be large or run the other way;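 note: potency is the fitted concentration of half-maximal effect; plate controls were no enzyme wells and a reference inhibitor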
Target sequence (P00352 whole entry, looked up): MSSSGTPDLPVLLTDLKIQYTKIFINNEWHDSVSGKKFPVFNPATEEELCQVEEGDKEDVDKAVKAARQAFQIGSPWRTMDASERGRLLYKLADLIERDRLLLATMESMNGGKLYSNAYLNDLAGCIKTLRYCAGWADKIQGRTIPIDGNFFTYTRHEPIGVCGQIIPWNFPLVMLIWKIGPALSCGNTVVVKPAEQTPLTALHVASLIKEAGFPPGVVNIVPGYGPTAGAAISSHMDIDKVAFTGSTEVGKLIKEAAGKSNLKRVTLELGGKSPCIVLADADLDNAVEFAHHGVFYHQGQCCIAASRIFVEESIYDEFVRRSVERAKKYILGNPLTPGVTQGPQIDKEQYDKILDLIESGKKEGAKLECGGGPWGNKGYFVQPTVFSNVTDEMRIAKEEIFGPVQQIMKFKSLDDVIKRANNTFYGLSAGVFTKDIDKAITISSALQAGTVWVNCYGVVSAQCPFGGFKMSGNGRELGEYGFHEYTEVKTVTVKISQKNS
HPGD block: inhibitors of human 15-hydroxyprostaglandin dehydrogenase (HPGD); P15428; purified HPGD, NADH fluorescence kinetic, PGE2 substrate; Potency, µM, inactives show at the highest dose activity change, negative = inhibition, actives largely listed as inhibitors; hit rate 4.3% among 150,000; active = well fitted inhibition curve with a large enough effect, not every such curve was filed as active; inconclusive = small, poorly fitted or top-dose-only effect, or another doubt; inactive = no such curve, though single readings can be large or run the other way; note: potency is the fitted concentration of half-maximal effect
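20 nM HPGD preincubated 15 min at room temperature with compound in 50 mM Tris-HCl pH 8, 0.01% Tween 20. Started with 1 mM NAD+ and 30 uM prostaglandin E2; NADH fluorescence (360/450 nm) read 5 times over 30-s intervals, last minus first.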
PNC assembly inh: blocks assembly of the perinucleolar compartment. activity change (PNC), negative = inhibition, % at 10 µM. hit rate 3.1% among 140,000. PC3M PTB-GFP, PNC prevalence imaging, 16 h; stronger effect = lower value;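 active = readout at or below -70, meaning at least 70% loss of cells showing the perinucleolar compartment, a nuclear body marking cancer cells; inconclusive = readout between -30 and a set limit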;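 note: plate controls were DMSO wells for no effect and camptothecin positive control wells for full effect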
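Compounds are pinned in duplicate onto adhered PC3M cells stably expressing GFP-tagged PTB and incubated 16 h at 37 C. Cells are then fixed, nuclei stained with Hoechst, and PNC-positive cells counted.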
GLA inh pH 4.5: alpha-galactosidase A (human) inhibition, pH 4.5; P06280; purified enzyme, 4-MU-alpha-Gal fluorescence, pH 4.5; activity change, negative = inhibition, % at 105 µM; 230,000 tested, under 10 active; AID 1467;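 note: 0% = full activity with enzyme and -100% = basal without enzyme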
GLA spleen mod: alpha-galactosidase A (human) modulation; P06280; human spleen homogenate, 4MU-alpha-Gal fluorescence, 40 min; Potency, µM (doses to about 80 µM), inactives show at the highest dose activity change, negative = inhibition, usual class: inhibitors; hit rate 0.008% among 240,000;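 note: potency is the fitted concentration of half-maximal effect; 0% = enzyme with vehicle and -100% = no enzyme basal signal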
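Human spleen homogenate (1 ug) as enzyme source, 4-methylumbelliferyl-alpha-D-galactopyranoside 1 mM final, citrate/phosphate pH 5.0 with 0.01% Tween-20. Compounds 40 min at 37C, NaOH/glycine stop; fluorescence Ex 365/Em 440, Hill-fit AC50.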
12-hLO inh: inhibitors of human 12-lipoxygenase (ALOX12) | purified 12-hLO, xylenol orange hydroperoxide absorbance | Potency, µM (highest dose often 57.1 µM), without a hit: at the top dose activity change, negative = inhibition, actives largely listed as inhibitors | hit rate 0.12% among 150,000; note: potency is the fitted concentration of half-maximal effect; nearly all actives have a fitted effect of over 55% in size
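Hydroperoxide output read as Fe(III)-xylenol orange absorbance, 573-to-405 nm ratio, after 30 min reaction with 40 uM arachidonic acid. Enzyme: 150 nM purified human 12hLO, 15 min compound preincubation; 25 mM Hepes pH 7.0, room temperature.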
Starred values were filed as active, the others as inactive; ? = inconclusive; . = no result given; [ ] = dose if it differs, or a comment. In the library only some 10% were active in any assay of this set; here they are far more common. Unless noted, calls come from the whole dose curve; as a rule, active = well fitted curve in the direction sought with a large enough effect; inconclusive = small, poorly fitted or top-dose-only effect, or another doubt; inactive = no such curve, though single readings can be large; an effect the other way counts as inactive or inconclusive. Unless noted, % is set by controls: 0 for no effect and ±100 for the full control effect.

SMILES	ALDH1A1 inh	HPGD block	PNC assembly inh	GLA inh pH 4.5	GLA spleen mod	12-hLO inh
CC1(C)Oc2ccc(C(=O)N3CCCCC3)cc2N(CC(=O)NCc2ccccc2)C1=O	?	-11%	30	1	12%	-3%
COc1cc(-c2cc(N)n(S(=O)(=O)c3ccccc3)n2)cc(OC)c1OC	5%	-14%	-8	-6	-5%	-2%
Cn1c(=O)[nH]c(=O)c2c1nc(N1CCCCC1)n2CCCSc1nnnn1-c1ccccc1	7.9µM*	-13%	?	-20	-3%	-2%
Cc1nn(C)c(C(=O)Sc2cccc(Cl)c2)c1[N+](=O)[O-]	.	.	.	5	-13%	.
CCN(CCCNC(=O)COc1cc(=O)n(C)c2ccccc12)c1ccccc1	-5%	-9%	11	-1	-4%	-6%
COc1cccc(NC(=S)NCc2cccs2)c1	-9%	18µM*	-7	3	-13%	-1%
CCc1ccc(C2NC(=S)NC3=C2C(=O)CC(C)(C)C3)cc1 (centres undefined)	2.5µM*	-10%	?	-9	-1%	-9%
O=C1CCC[C@@H]2CC(NCc3ccc(Cl)c(Cl)c3)C[C@@H]3CCN1[C@H]23 (some centres undefined)	6%	-7%	.	-14	5%[119 µM]	-4%[0.00818 µM]
Cc1nc2cc(NCc3ccccc3O)ccc2n1Cc1ccccc1	?	.	.	2	-11%	.
O=C(NCCCN1CCCC1=O)c1ccc2c(=O)n(-c3ccc(F)cc3)c(=S)[nH]c2c1	14µM*	.	.	2	2%	.
Cc1ccccc1N/C(=C(/C(Cl)=C(Cl)Cl)[N+](=O)[O-])n1nnc2ccccc21	14µM*	-15%	-3	5	0%	-9%
CC(=O)N(Cc1ccc(F)cc1)Cc1nc2ccccc2c(=O)[nH]1	5%	.	.	-5	-9%	.
O=C(C[n+]1cn(C(F)F)c2ccccc21)c1ccc(Br)cc1	8.9µM*	.	.	13	2%	.
CC(C)(C)NC(=O)CN1CCN(C(=O)CCl)CC1	0.32µM*	.	.	-6	-4%	.
C/C(CC(=O)N(C(C)C)C(C)C)=N\NC(=O)COc1ccc(Cl)cc1Cl	?	.	.	-2	0%	.
c1ccc(-c2nc(CSc3nnnn3-c3ccccc3)cs2)cc1	14µM*	-8%	?	7	1%	-15%
Cn1ccnc1SCC(=O)c1ccc(Cl)cc1	14µM*	.	.	3	-5%	.
COc1ccc(CCNC(=O)CSc2nnnn2C)cc1OC	6%	.	.	4	0%	.
CN(C)S(=O)(=O)c1cc(NC(=O)COC(=O)c2ccc3c(c2)OCO3)ccc1Cl	-14%	.	90	-1	5%	-2%
CN(C)CCN(C(=O)c1ccccc1Cl)c1nc2c(Cl)cccc2s1	32µM*	-20%	-15	-14	1%	1%
CCN(C(=O)COC(=O)/C=C/c1ccc(S(=O)(=O)N2CCc3ccccc32)cc1)C1CCS(=O)(=O)C1 (centres undefined)	5µM*	.	.	-5	-4%	.
CSc1nc(C)nc(N/C=C(\C#N)S(=O)(=O)c2ccccc2Cl)n1	.	.	.	5	0%	.
Cc1cc(C)nc(SCC(=O)c2ccc(O)cc2O)n1	11%	-19%	-92*	-3	6%	1%
CNC(=O)CSc1nnc(-c2cc(C)cc(C)c2)o1	4%	-10%	-103*	-7	2%	-5%
CN(C)c1ccc(C2CC(=O)C=C(Nc3ccccc3N)C2)cc1 (centres undefined)	.	.	.	3	8%	.
CC(=O)NNC(=S)NC(=O)c1ccc(C)cc1	?	.	.	1	-9%	.
S=C(NC1CCCCC1)NC1CC2CCC(C1)N2Cc1ccccc1 (centres undefined)	?	.	.	-1	-4%	.
CN(CC(=O)Nc1ccc(Cl)cc1)CC(=O)Nc1ccc(C(N)=O)cc1	32µM*	.	.	?	3%	.

Bioassay records as filed in PubChem.
